# Source: PubChem BioAssay (Buhrlage Lab, Dana-Farber Cancer Institute and Novartis Institutes for BioMedical Research (Cambridge, Mass))
# Hits are enriched below; roughly 4.6% of the tested compounds scored in any of these assays.
# UCHL1 inh: human UCHL1 deubiquitinase inhibition; inhibition, % at 20 µM; purified UCHL1, Ub-rhodamine cleavage fluorescence; actives 0.2% (n = 47,000); AID 1645859
# USP8 block: blocks human USP8 ubiquitin-rhodamine cleavage; purified USP8, Ub-rhodamine cleavage fluorescence, 30 min; inhibition, % at 20 µM; actives 4.2% (n = 47,000)
# Target sequence (P40818 whole entry, looked up): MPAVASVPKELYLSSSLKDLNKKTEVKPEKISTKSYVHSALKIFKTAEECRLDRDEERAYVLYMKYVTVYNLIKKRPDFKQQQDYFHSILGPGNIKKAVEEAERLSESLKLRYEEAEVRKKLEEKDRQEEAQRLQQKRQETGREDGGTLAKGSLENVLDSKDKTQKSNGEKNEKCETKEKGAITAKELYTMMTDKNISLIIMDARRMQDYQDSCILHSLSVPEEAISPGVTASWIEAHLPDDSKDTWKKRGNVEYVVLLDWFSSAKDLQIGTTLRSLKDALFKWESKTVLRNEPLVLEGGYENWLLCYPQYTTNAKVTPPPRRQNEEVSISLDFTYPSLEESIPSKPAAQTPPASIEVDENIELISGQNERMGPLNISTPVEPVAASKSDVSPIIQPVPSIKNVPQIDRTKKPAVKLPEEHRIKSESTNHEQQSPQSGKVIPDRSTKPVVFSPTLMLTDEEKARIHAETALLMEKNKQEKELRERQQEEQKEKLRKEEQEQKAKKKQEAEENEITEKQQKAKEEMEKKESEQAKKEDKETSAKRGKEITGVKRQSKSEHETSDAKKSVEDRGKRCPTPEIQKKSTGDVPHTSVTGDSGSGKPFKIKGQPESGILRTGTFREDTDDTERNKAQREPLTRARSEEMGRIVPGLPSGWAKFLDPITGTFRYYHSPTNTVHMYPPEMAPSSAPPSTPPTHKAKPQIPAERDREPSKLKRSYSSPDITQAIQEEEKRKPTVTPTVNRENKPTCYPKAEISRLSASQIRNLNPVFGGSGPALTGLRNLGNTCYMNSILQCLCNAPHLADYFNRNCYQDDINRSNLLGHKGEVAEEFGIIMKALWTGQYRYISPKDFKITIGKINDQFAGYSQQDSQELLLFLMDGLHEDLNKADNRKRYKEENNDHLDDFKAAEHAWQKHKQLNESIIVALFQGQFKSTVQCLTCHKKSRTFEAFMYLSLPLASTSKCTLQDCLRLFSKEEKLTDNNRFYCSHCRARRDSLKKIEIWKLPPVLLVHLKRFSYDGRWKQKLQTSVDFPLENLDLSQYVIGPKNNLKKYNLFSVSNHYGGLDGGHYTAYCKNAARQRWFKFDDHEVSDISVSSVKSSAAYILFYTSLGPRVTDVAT
# USP7 inh: blocks human USP7 ubiquitin-rhodamine cleavage | purified USP7, Ub-rhodamine cleavage fluorescence | inhibition, % at 20 µM | actives 0.3% (n = 47,000) | AID 1645854
# USP10 inh: inhibitors of human USP10 deubiquitinase. inhibition, % at 20 µM. Q14694. actives 1.1% (n = 47,000). purified USP10, Ub-rhodamine fluorescence, 60 min
# * hit, by the source's call. No stated cut-off is given here; in the data, active means inhibition above about 30%; inactive means the rest.
SMILES,UCHL1 inh,USP8 block,USP7 inh,USP10 inh
Cc1cccnc1-n1cccc1CN1CCc2c(nc(-c3ccccn3)[nH]c2=O)C1,-22.5,-18.8,-18.7,-6.0
COc1ccc(-c2ccc(-c3nnn(CCN4CCCCC4)n3)cc2)cc1,-3.0,46.6*,0.1,8.7
Cc1nc(C2COCCN2C(=O)c2cc(C(C)(C)C)[nH]n2)cc(=O)[nH]1 (configuration not stated),37.3*,-0.4,-0.8,2.3
O=C(c1ccc(Cl)cc1)[C@@H]1[C@H](C(=O)OC(c2ccccc2)c2ccccc2)N2c3ccccc3C=CC2[C@@]12C(=O)Nc1ccccc12 (some centres not stated),-14.6,52.2*,-15.0,-3.6
Cc1ccc2c(c1)c1ncn(Cc3nc(C)no3)c(=O)c1n2CC(=O)NCc1ccccc1,6.7,35.3*,-4.9,30.0*
CSc1ccccc1NC(=O)CCCn1nc([N+](=O)[O-])cc1C,0.7,2.4,-2.8,2.5
COc1ccc(S(=O)(=O)c2nnn3c2nc(Nc2ccccc2)c2ccccc23)cc1,-7.4,-2.5,-4.9,-6.7
Cc1ccc(CN2CCN3Cc4ccccc4N(C(C)C)CC3C2)cc1 (configuration not stated),-55.0,-203.3,-60.1,-6.6
Cc1ccc(C(=O)c2cn(CC(=O)Nc3ccc(Cl)cc3)c3ccc(F)cc3c2=O)cc1,-4.2,60.4*,1.8,14.9
CCCCCCCCCCCCCCCc1cc(O)cc(O)c1,5.3,5.5,-13.0,30.2*
COc1ccc(-c2nc(SCC(=O)Oc3c(C)cccc3C)n3[nH]c(=O)cc3n2)cc1,-0.1,83.4*,0.4,45.7*
COc1ccc(C2CCN(C(=O)c3ccccn3)CC2)cc1,-2.7,-4.1,-8.5,-2.4
O=S(=O)(Cc1nnc(-c2ccccc2C(F)(F)F)o1)c1ccc(Cl)cc1,-2.9,-12.0,-15.6,0.0
Cc1ccccc1NC(=O)Cn1cc(-c2noc(-c3ccccc3)n2)nc1C,-0.1,7.3,4.7,9.3
Cc1sc2ncnc(OCC(=O)c3cc(F)ccc3F)c2c1C,-3.1,-0.1,0.4,3.4
CC(OC(=O)c1cccc(N(C)C)c1)C(=O)Nc1ncc(Cl)cc1Cl (configuration not stated),74.9*,10.6,2.3,-3.1
CCOc1ccc2nc(NC(=O)CCCOc3ccc(C(C)(C)C)cc3)sc2c1,-5.3,0.2,5.2,-8.8
Cc1cc(C)cc(N(CCC(=O)Nc2ccccc2)S(=O)(=O)c2ccc3ccccc3c2)c1,8.7,22.8,14.2,9.6
COc1ccccc1CC(=O)N1CCN(c2cccc3[nH]ccc23)CC1,-0.5,58.0*,-4.6,-6.3
CCOC(=O)c1noc2ncn(CC(=O)Nc3ccc4c(c3)OCO4)c(=O)c12,-2.4,8.0,-0.1,1.3
COC(=O)COc1ccc(/C=N/NC(=O)c2ccc(CN3CCc4ccccc4C3)cc2)cc1,1.5,36.5*,1.7,3.8
Cc1ccc(CS(=O)(=O)c2cn(CC(=O)NCCC3=CCCCC3)c3ccccc23)cc1,0.3,14.8,2.7,6.3
CN1c2cc(Cl)ccc2-c2nc(SCC(=O)Nc3ccc(F)cc3)ncc2S1(=O)=O,0.0,-0.8,13.4,9.5
COc1ccccc1-c1noc(-c2nn(-c3ccc(C)cc3)ccc2=O)n1,0.9,-13.4,-31.9,-1.4
Cn1c(COc2ccccc2)nnc1SCc1cc(=O)c2cc(Cl)ccc2[nH]1,-2.0,33.4*,-3.8,9.6
Cc1cc(C)cc(NC(=O)c2ccc(CSc3ncnc4nc[nH]c34)cc2)c1,-1.1,-12.0,3.5,0.3
C[C@H](NC(=O)Cc1ccccc1F)c1nc2cc(-c3ccccc3F)ncn2n1,2.2,39.1*,5.6,40.2*
O=C(CSc1nc2ccccc2n1S(=O)(=O)c1ccc(Br)cc1)Nc1ccc(Br)cc1F,4.6,14.1,-0.5,6.9
O=C(Nc1ccc(-c2cn3ccsc3n2)cc1)c1ccc(Cl)c([N+](=O)[O-])c1,11.1,97.4*,54.2*,67.0*
O=S1(=O)CCN(Cc2cccnc2)c2c(F)nc(N3CCOCC3)c(F)c21,4.8,91.4*,-1.3,1.7
